# Laboratory results: PubChem BioAssay (EPA / NIEHS)
# Activity calls are given as the source filed them. Rule for the calls: active = hit-call score of the fitted dose curve at least 0.9, where 1 is the maximum; inactive = score below 0.9.
# Columns and labels:
# [1] = target: CCAAT/enhancer-binding protein beta (Homo sapiens) (UniProt P17676); experiment: ATG_C_EBP_CIS: Attagene CIS-FACTORIAL HepG2 Assay for human CCAAT/Enhancer Binding Protein (C/EBP) beta (AID 2282927); details: HepG2 Attagene cis-factorial transcription factor reporter; actives raise or lower the signal
# Method in brief: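 HepG2 transiently transfected with multiplexed reporter units under cis-regulatory promoters reporting endogenous C/EBPb activity. After 24 h exposure, reporter mRNA assayed by RT-PCR, fluorescent labelling, HpaI digestion and capillary electrophoresis; bidirectional fitting versus DMSO.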
# [2] = ATG_CMV_CIS: Attagene CIS-FACTORIAL HepG2 Assay for human CMV (Internal Marker) (AID 2282928); details: HepG2 CMV promoter reporter, transcription factor profiling; actives raise or lower the signal;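 note: endpoint acts as a background internal control marker rather than a target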
# Method in brief: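 CMV internal-marker background readout in transiently transfected HepG2 cells bearing cis-regulated reporter units. Reporter mRNA is measured 24 h after dosing by RT-PCR and capillary electrophoresis, with bidirectional fitting against DMSO.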
# [3] = ATG_AP_1_CIS: Attagene CIS-FACTORIAL HepG2 Assay for human Activator Protein 1 (AP-1) (AID 2282931); details: HepG2 Attagene cis-factorial AP-1 reporter mRNA; actives raise or lower the signal
# Method in brief: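 After 24 h incubation with test chemical, RNA from transfected HepG2 cells was reverse-transcribed, amplified, fluorescently labelled and digested before capillary electrophoresis. Reporters were driven by cis-regulatory promoters; activity fitted bidirectionally versus DMSO.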
# [4] = ATG_AP_2_CIS: Attagene CIS-FACTORIAL HepG2 Assay for human Activator Protein 2 (AP-2) (AID 2282932); details: HepG2 AP-2 cis-reporter, Attagene transcription factor profiling; actives raise or lower the signal
# Method in brief: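 HepG2 cells transiently transfected with cis-element reporter units and exposed for 24 h. Reporter mRNA measured by RT-PCR, FAM labelling, HpaI digestion and capillary electrophoresis. Changes in either direction fitted relative to DMSO.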
# [5] = ATG_BRE_CIS: Attagene CIS-FACTORIAL HepG2 Assay for human Bone Morphogenetic Protein (BMP) Response Element (BRE) (AID 2282933); details: HepG2 BMP response element reporter, Attagene transcription factor profiling; actives raise or lower the signal
# Method in brief: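 A HepG2 multiplex reporter system measured inducible reporter mRNA 24 h post-dosing. Detection: RT-PCR, 6-FAM primer extension, HpaI digestion, capillary electrophoresis. Activity fitted bidirectionally relative to DMSO.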
# [6] = ATG_E_Box_CIS: Attagene CIS-FACTORIAL HepG2 Assay for human Enhancer Box (E-box) (AID 2282936); details: HepG2 E-box cis-reporter transcription, actives raise or lower the signal
# Method in brief: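 HepG2 cells transiently transfected with multiplexed cis-element reporter units, dosed 24 h; reporter mRNA quantified by RT-PCR, 6-FAM labelling, HpaI digestion and capillary electrophoresis. E-box (USF1) signal fitted bidirectionally vs DMSO.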
# [7] = ATG_M_61_CIS: Attagene CIS-FACTORIAL HepG2 Assay for M61 Transcription Factor (Internal Marker) (AID 2282937); details: HepG2 Attagene CIS-FACTORIAL M61 internal marker reporter; actives raise or lower the signal
# Method in brief: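 Using transiently transfected HepG2 liver cells, reporter transcript levels were assessed 24 h post-dosing by RT-PCR and capillary electrophoresis. Changes in either direction were fitted relative to DMSO controls.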
# [8] = ATG_EGR_CIS: Attagene CIS-FACTORIAL HepG2 Assay for human Early Growth Response 1 (EGR1) (AID 2282938); details: HepG2 Attagene CIS-FACTORIAL EGR reporter mRNA; actives raise or lower the signal
# Method in brief: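 Fluorescent capillary-electrophoresis signal of reporter cDNA fragments serves as read-out. HepG2 cells bear transiently transfected cis-promoter reporter units and are exposed 24 h; gain- or loss-of-signal is fitted against DMSO.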
# [9] = ATG_Ets_CIS: Attagene CIS-FACTORIAL HepG2 Assay for human Erythroblast Transformation Specific (ETS) (AID 2282941); details: HepG2 ETS cis-reporter transcription, actives raise or lower the signal
# Method in brief: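 HepG2 cells transfected with multiple cis-regulated reporter units measuring endogenous ETS-driven transcription, 24 h after dosing. Reporter mRNA quantified by RT-PCR with capillary electrophoresis; bidirectional fit relative to DMSO.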
# [10] = ATG_FoxO_CIS: Attagene CIS-FACTORIAL HepG2 Assay for human Forkhead box O (FoxO) (AID 2282943); details: HepG2 Attagene cis-reporter, FoxO element, mRNA; actives raise or lower the signal
# Method in brief: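 HepG2 cells transiently transfected with cis-element-driven reporter units report endogenous FoxO activity. After 24 h chemical exposure, reporter mRNA quantified by RT-PCR, fluorescent labeling, HpaI digestion and capillary electrophoresis; bidirectional fit versus DMSO.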
# [11] = ATG_GATA_CIS: Attagene CIS-FACTORIAL HepG2 Assay for human GATA Binding Protein (AID 2282944); details: HepG2 GATA cis-element reporter, Attagene multiplex mRNA; actives raise or lower the signal
# Method in brief: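 Transfected cis-reporter HepG2 cells were treated with chemicals for 24 hours. Total RNA was then converted to cDNA, amplified with reporter-specific primers and analysed by fluorescent capillary electrophoresis, using DMSO-treated wells as baseline.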
# [12] = ATG_ISRE_CIS: Attagene CIS-FACTORIAL HepG2 Assay for human Interferon Regulatory Factor 1 (IRF1) binding to an Interferon-Stimulated Response Element (ISRE) (AID 2282948); details: HepG2 ISRE cis-reporter (Attagene), mRNA transcription readout; actives raise or lower the signal
# Method in brief: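 Transiently transfected HepG2 cells carrying cis-element reporter units, dosed 24 hours. Reporter mRNA quantified by RT-PCR, fluorescent primer extension, HpaI digestion and capillary electrophoresis. Bidirectional fitting relative to DMSO.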
# [13] = ATG_M_06_CIS: Attagene CIS-FACTORIAL HepG2 Assay for M06 Transcription Factor (Internal Marker) (AID 2282950); details: HepG2 Attagene CIS-FACTORIAL M06 internal marker reporter; actives raise or lower the signal
# Method in brief: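 Cells (HepG2, transiently carrying cis-driven reporter units) receive chemical for 24 h before RNA isolation. Reporter cDNA is PCR-amplified, FAM-labelled by primer extension, HpaI-digested and sized on a capillary analyser.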
# [14] = ATG_MRE_CIS: Attagene CIS-FACTORIAL HepG2 Assay for human Metal Responsive Element (MRE) (AID 2282954); details: HepG2 MRE cis-reporter transcription, Attagene multiplex; actives raise or lower the signal
# Method in brief: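 HepG2 cells transiently transfected with cis-element-driven reporter units; mRNA measured 24 h after dosing. Reporter transcripts quantified by RT-PCR, FAM labelling, HpaI digestion and capillary electrophoresis; bidirectional fit versus DMSO.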
# [15] = target: Paired box protein Pax-6 (Homo sapiens) (UniProt P26367); experiment: ATG_Pax6_CIS: Attagene CIS-FACTORIAL HepG2 Assay for human Paired Box 6 (PAX6) (AID 2282956); details: HepG2 CIS-FACTORIAL PAX6 reporter transcription, RNA readout; actives raise or lower the signal
# Method in brief: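 HepG2 cells transiently transfected with cis-promoter-driven multiplexed reporter units sensing endogenous transcription factor activity; 24 h chemical exposure. Reporter mRNA quantified by RT-PCR, 6-FAM labelling, HpaI digestion and capillary electrophoresis; bidirectional fit versus DMSO baseline.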
# [16] = target: Transcription factor Sp1 (Homo sapiens) (UniProt P08047); experiment: ATG_Sp1_CIS: Attagene CIS-FACTORIAL HepG2 Assay for human Specificity Protein 1 (Sp1) (AID 2282961); details: HepG2 Sp1 cis-reporter transcription, actives raise or lower the signal
# Method in brief: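 After transient transfection of HepG2 cells with cis-promoter reporter units and 24 h chemical treatment, reporter transcripts were quantified by RT-PCR and capillary electrophoresis fluorescence. Gain- and loss-of-signal fitted against DMSO.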
# [17] = ATG_SREBP_CIS: Attagene CIS-FACTORIAL HepG2 Assay for human Sterol Regulatory Element Binding (SREBP) (AID 2282962); details: HepG2 Attagene cis-factorial SREBP reporter, mRNA; actives raise or lower the signal
# Method in brief: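 HepG2 cells transiently transfected with multiplexed cis-promoter reporter units sensing endogenous transcription factors; reporter mRNA measured 24 h after dosing by RT-PCR, 6-FAM labeling, HpaI digestion and capillary electrophoresis. Bidirectional fit versus DMSO.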
# [18] = target: Signal transducer and activator of transcription 3 (Homo sapiens) (UniProt P40763); experiment: ATG_STAT3_CIS: Attagene CIS-FACTORIAL HepG2 Assay for human Signal Transducer and Activator of Transcription 3 (STAT3) (AID 2282963); details: HepG2, Attagene cis-factorial STAT3 reporter transcription; actives raise or lower the signal
# Method in brief: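 HepG2 cells transiently transfected with multiple cis-element-driven reporter units report endogenous transcription factor activity. After 24 h compound exposure, reporter mRNA is measured by RT-PCR, 6-FAM labelling, HpaI digestion and capillary electrophoresis. Fitted bidirectionally versus DMSO.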
# [19] = ATG_TAL_CIS: Attagene CIS-FACTORIAL HepG2 Assay for human TAL Basal Promoter (AID 2282966); details: HepG2 Attagene cis-factorial TAL promoter reporter; actives raise or lower the signal;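 note: background control endpoint measuring basal TAL promoter reporter mRNA not a specific factor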
# Method in brief: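 RT-PCR plus capillary electrophoresis quantifies reporter mRNA induction in transiently transfected HepG2 cells after 24 h chemical treatment. DMSO serves as negative control and baseline for bidirectional fitting.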
# [20] = target: X-box-binding protein 1 (Homo sapiens) (UniProt P17861); experiment: ATG_Xbp1_CIS: Attagene CIS-FACTORIAL HepG2 Assay for human X-box Binding Protein 1 (XBP1) (AID 2282972); details: HepG2 XBP1 cis-element reporter, Attagene multiplex; actives raise or lower the signal
# Method in brief: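 HepG2 cells transiently transfected with multiple cis-element reporter units report endogenous TF activity; 24 h exposure, then reporter mRNA measured by RT-PCR, 6-FAM labelling, HpaI digestion and capillary electrophoresis. Bidirectional fitting versus DMSO.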
# Chain of CCAAT/enhancer-binding protein beta (Homo sapiens) (P17676 whole entry, looked up): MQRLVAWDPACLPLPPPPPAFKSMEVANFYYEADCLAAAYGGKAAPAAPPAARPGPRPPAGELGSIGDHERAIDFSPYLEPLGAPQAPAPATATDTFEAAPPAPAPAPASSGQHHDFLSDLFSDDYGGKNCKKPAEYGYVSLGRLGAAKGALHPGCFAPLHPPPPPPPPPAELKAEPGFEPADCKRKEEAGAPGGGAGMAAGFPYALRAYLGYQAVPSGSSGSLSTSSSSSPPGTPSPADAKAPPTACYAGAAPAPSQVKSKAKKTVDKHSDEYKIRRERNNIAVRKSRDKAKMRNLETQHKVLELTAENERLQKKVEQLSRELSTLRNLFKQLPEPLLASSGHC
# Chain of Signal transducer and activator of transcription 3 (Homo sapiens) (P40763 whole entry, looked up): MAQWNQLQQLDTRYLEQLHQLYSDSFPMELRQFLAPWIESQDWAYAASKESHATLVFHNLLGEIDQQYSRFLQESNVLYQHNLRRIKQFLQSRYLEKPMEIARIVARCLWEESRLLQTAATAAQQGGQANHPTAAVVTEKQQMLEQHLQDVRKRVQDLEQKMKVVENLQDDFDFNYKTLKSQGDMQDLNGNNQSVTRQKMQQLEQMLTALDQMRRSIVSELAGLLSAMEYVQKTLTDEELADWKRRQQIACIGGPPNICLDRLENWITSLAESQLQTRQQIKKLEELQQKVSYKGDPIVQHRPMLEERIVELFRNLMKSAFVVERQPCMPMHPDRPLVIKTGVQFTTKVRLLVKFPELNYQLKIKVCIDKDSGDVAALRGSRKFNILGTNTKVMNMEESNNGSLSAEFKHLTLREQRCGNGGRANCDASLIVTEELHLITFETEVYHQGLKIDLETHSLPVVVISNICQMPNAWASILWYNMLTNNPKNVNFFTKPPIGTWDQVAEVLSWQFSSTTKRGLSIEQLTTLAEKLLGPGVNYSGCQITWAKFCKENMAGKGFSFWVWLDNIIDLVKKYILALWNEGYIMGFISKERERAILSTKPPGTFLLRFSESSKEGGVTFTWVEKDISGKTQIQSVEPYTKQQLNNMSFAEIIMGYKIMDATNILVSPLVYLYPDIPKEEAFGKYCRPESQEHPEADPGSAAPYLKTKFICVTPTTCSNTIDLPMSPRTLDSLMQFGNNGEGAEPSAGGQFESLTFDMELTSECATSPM
# Chain of X-box-binding protein 1 (Homo sapiens) (P17861 whole entry, looked up): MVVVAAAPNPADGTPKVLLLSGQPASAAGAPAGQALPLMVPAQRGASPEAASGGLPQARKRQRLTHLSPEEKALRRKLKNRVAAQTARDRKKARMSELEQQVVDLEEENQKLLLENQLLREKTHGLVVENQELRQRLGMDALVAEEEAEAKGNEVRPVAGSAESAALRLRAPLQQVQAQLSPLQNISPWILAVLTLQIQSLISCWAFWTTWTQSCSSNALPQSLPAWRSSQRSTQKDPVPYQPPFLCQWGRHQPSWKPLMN
# Chain of Paired box protein Pax-6 (Homo sapiens) (P26367 whole entry, looked up): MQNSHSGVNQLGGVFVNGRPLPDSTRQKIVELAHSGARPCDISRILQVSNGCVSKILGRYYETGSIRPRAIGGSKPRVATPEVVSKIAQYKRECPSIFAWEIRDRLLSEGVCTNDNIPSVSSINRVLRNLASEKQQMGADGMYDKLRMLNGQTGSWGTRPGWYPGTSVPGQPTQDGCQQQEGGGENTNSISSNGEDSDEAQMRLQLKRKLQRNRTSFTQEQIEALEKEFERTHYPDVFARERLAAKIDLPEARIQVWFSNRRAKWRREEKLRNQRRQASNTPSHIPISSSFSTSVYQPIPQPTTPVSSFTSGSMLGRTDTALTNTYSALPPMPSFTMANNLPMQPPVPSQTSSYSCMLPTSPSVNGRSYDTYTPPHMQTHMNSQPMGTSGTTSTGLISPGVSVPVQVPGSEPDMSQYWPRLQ
# Chain of Transcription factor Sp1 (Homo sapiens) (P08047 whole entry, looked up): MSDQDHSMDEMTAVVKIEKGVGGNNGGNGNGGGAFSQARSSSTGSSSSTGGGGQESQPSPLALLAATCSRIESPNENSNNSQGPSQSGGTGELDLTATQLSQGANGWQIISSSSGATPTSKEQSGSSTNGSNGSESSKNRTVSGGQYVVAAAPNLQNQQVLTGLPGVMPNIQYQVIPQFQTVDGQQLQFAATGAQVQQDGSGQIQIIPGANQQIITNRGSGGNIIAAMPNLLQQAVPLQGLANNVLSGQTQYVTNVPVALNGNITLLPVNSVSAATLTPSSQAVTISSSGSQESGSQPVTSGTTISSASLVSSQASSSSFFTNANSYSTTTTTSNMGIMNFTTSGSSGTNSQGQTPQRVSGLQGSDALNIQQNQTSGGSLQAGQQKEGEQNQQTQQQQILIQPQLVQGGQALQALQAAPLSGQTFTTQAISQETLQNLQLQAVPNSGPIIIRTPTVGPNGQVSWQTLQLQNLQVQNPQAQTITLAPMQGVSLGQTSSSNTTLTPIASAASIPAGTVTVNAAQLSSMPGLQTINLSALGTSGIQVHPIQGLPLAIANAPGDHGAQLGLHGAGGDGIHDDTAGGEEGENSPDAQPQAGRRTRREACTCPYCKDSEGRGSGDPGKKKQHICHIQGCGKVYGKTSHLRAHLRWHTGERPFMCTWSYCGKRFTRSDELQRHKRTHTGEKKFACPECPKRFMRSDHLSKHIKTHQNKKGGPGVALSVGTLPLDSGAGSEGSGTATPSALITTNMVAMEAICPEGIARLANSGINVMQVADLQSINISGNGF
smiles,measurement,setting,value
CC1=C(CC(=O)O)c2cc(F)ccc2/C1=C\c1ccc(S(C)=O)cc1 (stereo not given),outcome,[1],inactive
same,outcome,[2],inactive
same,outcome,[3],inactive
same,outcome,[4],inactive
same,outcome,[5],inactive
same,AC50,[6],43.4 µM (active)
same,outcome,[7],inactive
same,outcome,[8],inactive
same,outcome,[9],inactive
same,outcome,[10],inactive
same,outcome,[11],inactive
same,AC50,[12],44.9 µM (active)
same,outcome,[13],inactive
same,outcome,[14],inactive
same,outcome,[15],inactive
same,outcome,[16],inactive
same,outcome,[17],inactive
same,outcome,[18],inactive
same,outcome,[19],inactive
same,outcome,[20],inactive
CCC(C)C1N=C(C)C(C)S1 (stereo not given),outcome,[1],inactive
same,outcome,[2],inactive
same,outcome,[3],inactive
same,outcome,[4],inactive
same,outcome,[5],inactive
same,outcome,[6],inactive
same,outcome,[7],inactive
same,outcome,[8],inactive
same,outcome,[9],inactive
same,outcome,[10],inactive
same,outcome,[11],inactive
same,outcome,[12],inactive
same,outcome,[13],inactive
same,outcome,[14],inactive
same,outcome,[15],inactive
same,outcome,[16],inactive
same,outcome,[17],inactive
same,outcome,[18],inactive
same,outcome,[19],inactive
same,outcome,[20],inactive
CC[N+](CC)(CC(=O)Nc1c(C)cccc1C)Cc1ccccc1 (tested in a mixture with another compound),outcome,[1],inactive
same,outcome,[2],inactive
same,outcome,[3],inactive
same,outcome,[4],inactive
same,outcome,[5],inactive
same,outcome,[6],inactive
same,outcome,[7],inactive
same,outcome,[8],inactive
same,outcome,[9],inactive
same,outcome,[10],inactive
same,outcome,[11],inactive
same,outcome,[12],inactive
same,outcome,[13],inactive
same,outcome,[14],inactive
same,outcome,[15],inactive
same,outcome,[16],inactive
same,outcome,[17],inactive
same,outcome,[18],inactive
same,outcome,[19],inactive
same,outcome,[20],inactive
COc1cccc(OC)c1C(=O)O,outcome,[1],inactive
same,outcome,[2],inactive
same,outcome,[3],inactive
same,outcome,[4],inactive
same,outcome,[5],inactive
same,outcome,[6],inactive
same,outcome,[7],inactive
same,outcome,[8],inactive
same,outcome,[9],inactive
same,outcome,[10],inactive
same,outcome,[11],inactive
same,outcome,[12],inactive
same,outcome,[13],inactive
same,outcome,[14],inactive
same,outcome,[15],inactive
same,outcome,[16],inactive
same,outcome,[17],inactive
same,outcome,[18],inactive
same,outcome,[19],inactive
same,outcome,[20],inactive
CC(C)CC(=O)CC(C)C,outcome,[1],inactive
same,outcome,[2],inactive
same,outcome,[3],inactive
same,outcome,[4],inactive
same,outcome,[5],inactive
same,outcome,[6],inactive
same,outcome,[7],inactive
same,outcome,[8],inactive
same,outcome,[9],inactive
same,outcome,[10],inactive
same,outcome,[11],inactive
same,outcome,[12],inactive
same,outcome,[13],inactive
same,outcome,[14],inactive
same,outcome,[15],inactive
same,outcome,[16],inactive
same,outcome,[17],inactive
same,outcome,[18],inactive
same,outcome,[19],inactive
same,outcome,[20],inactive
